The record followed here is PubChem BioAssay (NCI).

Test in all cases: NCI-60 one-dose screen, 48 h (100 = growth as untreated, 0 = no growth, -100 = all killed)
Common to all, as to conditions: 10 µM unless noted

The test system of assay [1] is OVCAR-8 ovarian.
Assay [2] concerns OVCAR-5 ovarian.
The subject of assay [3] is OVCAR-4 ovarian.
The subject of assay [4] is SK-OV-3 ovarian.
Assay [5] has as its system IGROV1 ovarian.
Assay [6] concerns OVCAR-3 ovarian.
Assay [7] concerns HS 578T breast.
Assay [8] relates to NCI/ADR-RES ovarian.
Assay [9] concerns RPMI-8226 leukemia.

The panel holds about 83,000 compounds, 20% with a hit somewhere; the sample as a whole holds those more often.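 Assay: single dose, 48 h. Readout: percent growth (0 = no net growth; negative = cell death). Active: <10.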 A number with no mark means an inactive call. Activity calls are given as the source filed them.

In the case of `N#CC(C(=O)/C(=N/NC(=O)c1ccccc1O)C(C#N)c1ccccc1)c1ccccc1` (stereo not given), the growth in assay [1] was 52.3%; in assay [2], 91.2%; in assay [3] it was 58.8%; in [4], 45.9%; in assay [5], 37.7%; in assay [6], 68.7%. For the same compound, the growth in assay [7] was 24.1%; in assay [8] it was 44.5%.

For the compound `O=S(=O)(NCCNc1nccc(-c2c(-c3cccc(F)c3)nc3sccn23)n1)c1ccc(Br)cc1`, the growth was 58% in assay [9]; 45.5% in assay [1]; 83.6% in [2]; 47% in assay [3]; 77.3% in assay [4]; 8.47% (active) in assay [5]. For the same compound, the growth was 62.4% in [6], 63.6% in assay [7] and 61.8% in [8].

Regarding `COc1cc(NC(=O)CSc2nc3ccc(C)cc3c(=O)n2Cc2ccccc2)cc(OC)c1OC`, the growth is 41.3% in assay [1]; 96.3% in assay [2]; 40% in [4]; 74.3% in assay [5]; 43.8% in assay [6]; 44.9% in assay [7]. The growth in [8] is 66.3%.

Turning to `COC1=CC(=O)c2ccccc2C1=O`, the growth was 73% in assay [9]; 65.4% in assay [1]; 107% in assay [2]; 70.4% in [3]; 101% in assay [4]; 83.6% in [5]. The values for the growth in assay [7] and in assay [8] were 100% and 60.8%, respectively.

In the case of `COc1ccc(C(=O)c2cc(C)c(OC)c(C)c2)c(OC)c1N(C(=O)CCl)C(=O)CCl`, the growth in assay [9] was 17.7%; in assay [1], 10.3%; in assay [2], 29.2%; in [3], 44.9%; in assay [4] it was 2.36% (active); in assay [5], 13.8%. Moreover, the growth in assay [7] was 23%; in assay [8], -37.1% (active).

Turning to `Cc1ccc(-n2nc3c(c(C#N)c2=O)CC(c2ccccc2[N+](=O)[O-])C([N+](=O)[O-])=C3O)cc1` (stereo not given), the growth in assay [1] was 90.2%; in assay [2], 99.8%; in [3], 75.2%; in assay [5] it was 86.2%; in assay [6], 87.5%; in assay [7] it was 77.7%. For the same compound, the growth in assay [8] is 99.8%.

As for `Cc1nc2ccc(Cl)cn2c1-c1nnc(SCc2ccc([N+](=O)[O-])cc2)o1`, the growth is 36.8% in [1]; 83.7% in assay [2]; 32.5% in assay [3]; 62.3% in assay [5]; 66.8% in [6]; 45.6% in assay [7]. In addition, the growth in [8] was 36.1%.

As for `N#Cc1c(-c2cccc([N+](=O)[O-])c2)nc(SCC(=O)c2ccc(Cl)cc2)[nH]c1=O`, the growth in [9] is 102%; in assay [1] it was 99.3%; in assay [2], 102%; in assay [3] it was 102%; in assay [4], 95.4%; in assay [5], 104%. Moreover, the growth is 103% in [6], 97.6% in assay [7] and 97.2% in assay [8].

On to `Cc1cc2c(c(C)c1Cl)C(=O)/C(=C/c1ccc(O)c(O)c1)O2`, for which the growth was 99.8% in assay [1]; 117% in assay [2]; 96.3% in [3]; 96.9% in assay [5]; 109% in assay [6]; 94% in assay [7]. Moreover, the growth in assay [8] is 104%.

As for `CCCCN1C=CCN(CCCC)C1`, the growth in assay [9] was 37.9%; in assay [1], 44.2%; in assay [2], 82.7%; in [3] it was 42.6%; in assay [4], 84.2%; in [5] it was 46.4%. For the same compound, the values for the growth in assay [7] and in assay [8] were 88.9% and 108%, respectively.

As for `O=C(/C=C(/C=C/c1coc2ccccc12)OB(F)F)/C=C/c1coc2ccccc12`, the growth was 87.7% in assay [1]; 113% in assay [2]; 107% in [3]; 122% in assay [4]; 97.5% in assay [5]; 58.2% in [6]. The growth was 91.4% in assay [7] and 102% in assay [8].

Regarding `CCOc1ccc(Nc2nc(-c3ccc4c(c3)NC(=O)CO4)cs2)cc1`, the growth was 28% in assay [9]; 62.8% in assay [1]; 92.8% in assay [2]; 100% in [4]; 94.3% in assay [5]; 73.7% in [6]. The figures for the growth in [7] and in assay [8] were 107% and 14.4%, respectively.

In the case of `CSc1nc2sc3cccc(Cl)c3n2c(=N)c1C#N`, the growth is 90.7% in assay [9]; 99.3% in assay [1]; 119% in [2]; 93.4% in assay [5]; 110% in [6]; 98.2% in assay [7]. For the same compound, in [8], the growth was 103%.

With `O=Cc1cc2ccccc2nc1Oc1ccc(C(F)(F)F)cc1`, the growth is 33% in [9]; 91% in [1]; 99.2% in assay [2]; 98.6% in assay [3]; 81.5% in assay [4]; 68.3% in [5]. Also, the growth in assay [7] is 89.7%; in assay [8], 92.9%.

Take `CC(C)=CCC[C@](C)(O)[C@H]1CC[C@]2(C)[C@@H]1CC[C@@H]1[C@@]3(C)C/C(=C/c4ccccc4)C(=O)C(C)(C)[C@@H]3CC[C@]12C`: the growth was 79.3% in [9]; 93.4% in assay [1]; 102% in assay [2]; 89.2% in assay [3]; 97.8% in [4]; 101% in [5]. Further, the growth was 103% in assay [6], 91.3% in assay [7] and 100% in assay [8].

Regarding `OC(c1cccc(C(F)(F)F)c1)c1cnccc1NC1CCCCC1` (stereo not given), the growth in [9] is 29.9%; in assay [1], 86.9%; in [2], 95.3%; in assay [4], 95.9%; in [5], 76.3%; in assay [6], 81.1%. For the same compound, the growth in assay [7] was 80.6%; in assay [8] it was 79.1%.

For `COc1ccc(C(=O)CC#N)cc1`, the growth was 103% in assay [1]; 105% in [2]; 107% in assay [3]; 112% in assay [4]; 123% in [5]; 112% in assay [6]. Further, the growth in [7] is 110%; in [8] it was 111%.

For `Cn1cc(-c2csc(-c3c[nH]c4ccccc34)n2)c2ccnc(Cl)c21`, the growth is 78.3% in assay [1]; 127% in assay [2]; 48.5% in [3]; 93.9% in [4]; 91.8% in assay [5]; 81% in assay [6]. In addition, the growth in assay [7] is 80.8%; in [8], 81.8%.

Consider `CN1[C@@H]2CC[C@H]1/C(=C\c1ccccc1)C(=O)/C2=C/c1ccccc1`, for which the growth in assay [9] is 27%; in assay [1] it was -9.6% (active); in assay [2], 98.4%; in [3], 48.4%; in [4] it was 79.1%; in [5] it was 41.7%. The growth in assay [6] was 14.4%; in [7], 33.7%; in [8] it was 10.7%.

Take `C#CCNC(=O)[C@H](Cc1ccccc1)NC(=O)[C@]12CC[C@@H](C(=C)C)[C@@H]1[C@H]1CC[C@@H]3[C@@]4(C)CCC(=O)C(C)(C)[C@@H]4CC[C@@]3(C)[C@]1(C)CC2`: the growth was 38% in assay [9]; 86.8% in [1]; 87.1% in [2]; 81.6% in assay [3]; 84.7% in assay [4]; 89.1% in assay [5]. Also, the growth in [7] is 85.1%; in [8], 79.8%.

`CCCNC(=O)Oc1ccc(/C(=C(\C)c2ccccc2)c2ccc(OCCCN(C)C)cc2)cc1`: the growth is 86.6% in assay [1]; 80.5% in [2]; 79.7% in assay [3]; 71.9% in [4]; 89.5% in assay [5]; 83% in assay [6]. For the same compound, the growth in assay [7] is 55.3%; in [8], 77.7%.

With `C=CCn1c(-c2ccc(-c3nc4ccc(C)cc4[nH]3)cc2)n[nH]c1=S`, the growth in assay [1] was 94.4%; in assay [2] it was 101%; in [3] it was 90.4%; in assay [5] it was 97.9%; in assay [6] it was 112%; in assay [7] it was 102%. For the same compound, the growth in assay [8] was 108%.

Consider `COc1cc2c(=O)n(CCN)c3c4cc5c(cc4ccc3c2cc1OC)OCO5`, for which the growth is -41.7% (active) in [9]; -49.9% (active) in [1]; -76.9% (active) in assay [2]; 16.6% in [4]; -75.6% (active) in assay [5]; -79.3% (active) in [6]. Besides, the growth is 25.8% in assay [7] and -37.3% (active) in assay [8].

With `COC(=O)C(CC=O)C(=O)C(=O)Nc1cccc(C(F)(F)F)c1` (stereo not given), the growth in [1] is 90.5%; in [2], 112%; in assay [3], 105%; in assay [4], 93.5%; in [5] it was 102%; in assay [6] it was 106%. The growth was 90.6% in assay [7] and 107% in [8].

With `CCNc1nc2cc(Nc3ccnc4cc(Cl)ccc34)ccc2o1`, the growth in [1] is 85.3%; in assay [2], 71.8%; in [3], 75.5%; in [4], 84.8%; in assay [5], 70.1%; in [7], 84.5%. The growth in [8] is 52.3%.

On to `N#C/C(=C\c1cccc(C#N)c1)c1ccccc1`, for which the growth in [1] was 111%; in [2] it was 100%; in assay [3], 98.8%; in assay [4], 105%; in [5] it was 107%; in assay [6], 105%. Also, the growth is 106% in [7] and 101% in assay [8].
